From PubChem
VACV Venus inh: qHTS for Stage-Specific Inhibitors of Vaccinia Orthopoxvirus: Venus Reporter Primary qHTS; Potency, µM (doses to about 36.5 µM), hits mostly inhibitors; Vaccinia virus Venus reporter expression, fluorescence; 0.46% of 330,000 active; calls by dose curve; tested in A549 cells; further: nearly all actives have a fitted effect of over 30% in size
Lassa entry inh: qHTS for Inhibitors of binding or entry into cells for Lassa Virus. Lassa virus pseudotype entry inhibition, cell reporter. Potency, µM (titrated, usually from 37.9 µM), usual class: inhibitors. 1.2% of 300,000 active. AID 540256, 2011; calls by dose curve; tested in HEK293 cells; further: nearly all actives have a fitted effect of over 50% in size
HCMV inh: qHTS Assay for inhibitors of the human cytomegalovirus (HCMV) | HFF cells, HCMV-luciferase reporter, 72 h; stronger effect = lower value | activity change, negative = inhibition, % at 57.5 µM | 4.5% of 410,000 active | AID 1259415, 2018; in the data active means activity change below about -60%; inconclusive means no clear call, values can overlap the other calls; inactive means above about -39%
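HFF cells seeded 16 h at 37C, treated with compounds, infected with luciferase-reporter HCMV at MOI 1 PFU/cell; luciferase read at 72 h post infection, normalized to buffer-only and Salinomycin controls.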
Marburg entry inh: qHTS for inhibitors of binding or entry into cells for Marburg Virus. Marburg virus pseudotyped entry inhibition, cell reporter. Potency, µM (highest dose often 37.8 µM), hits mostly inhibitors. 1.8% of 300,000 active. AID 540276, 2011; calls by dose curve; tested in HEK293 cells
Vaccinia mCherry: qHTS for Stage-Specific Inhibitors of Vaccinia Orthopoxvirus: mCherry Reporter Primary qHTS; Vaccinia virus mCherry reporter infection, fluorescence; Potency, µM (series often up to 36.5 µM), usual class: inhibitors; 0.63% of 310,000 active; AID 720579, 2013; calls by dose curve; tested in A549 cells; further: nearly all actives have a fitted effect of over 35% in size
FMDV inh: High Throughput Screening for Foot and Mouth Disease Virus Antivirals; FMDV antiviral cell-based qHTS; Potency, µM (titrated, usually from 57.9 µM), hits mostly inhibitors; 1.2% of 410,000 active; calls by dose curve; tested in HEK293T cells; further: read-out not given here; nearly all actives have a fitted effect of over 45% in size
Of the large screens only hits and unclear results are named; the others gave an inactive call; ! = repeats disagree. The list is not random: actives were taken first. Their share in the collection is about 6.5%.

O=C(O)CNC(=O)[C@@H](CS)Cc1ccccc1	none (no result: VACV Venus inh, Lassa entry inh, HCMV inh, Vaccinia mCherry, FMDV inh)
COc1ccc(N=C2NN=C(c3c(C)[nH]c4ccccc34)CS2)cc1	Lassa entry inh inconclusive, HCMV inh inconclusive, Marburg entry inh 11µM
CCC(C)CCN1C(N(C)C)=NC[C@@H]1Cc1ccccc1 (stereo not given in full)	HCMV inh -67 (no result: Lassa entry inh, Marburg entry inh)
COc1cc(CN2CCC3(CCC(CNC(=O)c4ccco4)O3)CC2)ccc1O (stereo not given)	none (no result: Lassa entry inh, HCMV inh, Marburg entry inh)
CCOC(=O)C1CCCN(C(=O)c2cc(Nc3ccc(OC)c(OC)c3)nc3ccccc23)C1 (stereo not given)	Marburg entry inh 11.2µM, FMDV inh inconclusive
O=C(NCc1ccccc1)c1cc2sccc2n1Cc1ccc(Cl)cc1	none (no result: HCMV inh)
COc1ccccc1C(=O)N1c2ccccc2Sc2ccccc21	Lassa entry inh inconclusive, HCMV inh -73, Marburg entry inh inconclusive, Vaccinia mCherry inconclusive
Cc1nc2ccc(C(=O)N3CCN(c4ccccn4)CC3)cc2s1	HCMV inh -93.4, Marburg entry inh inconclusive
Cc1nc(N2CCCCC2)c2c(C)c(C(=O)Nc3ccc4c(c3)OCCO4)sc2n1	HCMV inh -61 (no result: VACV Venus inh, Lassa entry inh, Marburg entry inh, Vaccinia mCherry)
COc1ccc(/C=N/Nc2cc(C)nc3ccccc23)cc1	VACV Venus inh inconclusive, Lassa entry inh inconclusive, HCMV inh -103.7, Marburg entry inh inconclusive, Vaccinia mCherry inconclusive, FMDV inh inconclusive
Nc1nnc(-c2ccc([N+](=O)[O-])o2)s1	VACV Venus inh inconclusive, Lassa entry inh inconclusive, Marburg entry inh inconclusive, Vaccinia mCherry inconclusive
O=C(CSc1nc(=O)n(Cc2ccco2)c2c1CCC2)Nc1ccccc1C(F)(F)F	none (no result: Marburg entry inh)
CN(C)CCNC(=O)c1csc(Nc2cccc3ccccc23)n1	Lassa entry inh inconclusive, HCMV inh inconclusive, Marburg entry inh 10µM, Vaccinia mCherry inconclusive
COc1cccc(NC(=S)/C(=C(\[O-])c2cc(C)n(-c3ccccc3F)c2C)[n+]2ccc(N(C)C)cc2)c1	HCMV inh -94.7 (no result: VACV Venus inh, Lassa entry inh, Marburg entry inh, Vaccinia mCherry)
C=C1CC(COc2ccc3c(C)c(Cl)c(=O)oc3c2)(c2ccccc2)OC1=O (stereo not given)	VACV Venus inh 11µM, Lassa entry inh 10µM, HCMV inh -98, Marburg entry inh 7.1µM, Vaccinia mCherry 10µM, FMDV inh 22µM
Cc1ccc(C=Nc2ccccc2C#N)s1	none
Cc1ccsc1C(=O)NN=C1CCCCCC1	HCMV inh -99 (no result: VACV Venus inh, Lassa entry inh, Marburg entry inh, Vaccinia mCherry)
Cc1cc(C)c(S(=O)(=O)Nc2cc(Cl)c3oc4c(c3c2)C(=O)CCC4)cc1C	none
Fc1ccc(CN2CCN(c3ncccn3)CC2)cc1	none (no result: FMDV inh)
N=c1c2c(n(Cc3ccc(F)cc3)c3c1CCC3)CCC2	HCMV inh -100, Marburg entry inh inconclusive
CCS(=O)(=O)Nc1c(C(=O)O)[nH]c2ccccc12	HCMV inh -108
COc1ccc(Oc2ncc3nc(-c4cccc(C#N)c4)c(=O)n(C)c3n2)cc1	none (no result: VACV Venus inh, Lassa entry inh, HCMV inh, Marburg entry inh, Vaccinia mCherry)
COCCCn1c(=O)c2sccc2n2c(CCCC(=O)Nc3cc(C)cc(C)c3)nnc12	HCMV inh inconclusive (no result: Marburg entry inh)
COc1cccc(/C=C2/SC(=S)N(CC(=O)Nc3nccs3)C2=O)c1	none (no result: Lassa entry inh, HCMV inh, Marburg entry inh, FMDV inh)
Cc1ccc(-c2nn(-c3cc(N4CCNCC4)ccc3[N+](=O)[O-])c(=O)c3ccccc23)cc1	Lassa entry inh inconclusive, HCMV inh -68, Marburg entry inh inconclusive
CCN1C(=O)C(Cc2nc3ccccc3c(=O)n2C)c2cc(C)ccc21 (stereo not given)	none (no result: Marburg entry inh)
Cc1ccc(Nc2c([N+](=O)[O-])ccc3nonc23)c(C)c1	HCMV inh inconclusive
CCOc1ccc(/C=N/n2c(SC)nnc(C(C)(C)C)c2=O)cc1	Lassa entry inh 10µM (no result: Vaccinia mCherry)
CC[N+](C)(C)c1ccc(/C=C/c2ccncc2)cc1	none (no result: Lassa entry inh, HCMV inh, Marburg entry inh, FMDV inh)
CCC(=O)N1CCc2cc(S(=O)(=O)NC(Cc3ccccc3)C(=O)Nc3ccc(C)cc3)ccc21 (stereo not given)	none
O=C(NCCNc1cc(Cl)ccc1[N+](=O)[O-])c1ccco1	Lassa entry inh inconclusive, HCMV inh -75
c1ccc(/N=C2\N=C(Nc3ccccn3)c3ccccc32)nc1	VACV Venus inh inconclusive, Lassa entry inh inconclusive, HCMV inh -99, Marburg entry inh inconclusive, Vaccinia mCherry inconclusive
COCC(C)NC(=O)CSc1nc(-c2ccccc2)c(-c2ccccc2)o1 (stereo not given)	Lassa entry inh inconclusive, HCMV inh -67, Marburg entry inh inconclusive (no result: FMDV inh)
N/C(=N\OC(=O)c1ccc([N+](=O)[O-])cc1Cl)c1ccccn1	VACV Venus inh inconclusive, Lassa entry inh inconclusive, HCMV inh -72, Marburg entry inh inconclusive, Vaccinia mCherry 2.8µM, FMDV inh 16µM
CC(CCC(C)[n+]1cccc(C#N)c1)[n+]1cccc(C#N)c1 (stereo not given)	none (no result: Lassa entry inh, HCMV inh, Marburg entry inh, FMDV inh)
Cc1ccc(C)c(-n2cc(CNCCCn3cccn3)c(-c3ccccc3)n2)c1	Lassa entry inh inconclusive, HCMV inh -65.3, Marburg entry inh 10µM
CCn1cc(CN2Cc3ccccc3OC(c3ccccc3OC)C2)c(C)n1 (stereo not given)	none (no result: Lassa entry inh, HCMV inh, Marburg entry inh)
O=C(/C=C/c1ccccc1)c1ccc2c(c1)OCCCCO2	VACV Venus inh inconclusive, Lassa entry inh inconclusive, Marburg entry inh inconclusive, Vaccinia mCherry inconclusive
CCOC(=O)C(C(=O)OCC)C(C(=O)OCC)N1CCOCC1 (stereo not given)	HCMV inh -105, Marburg entry inh inconclusive, FMDV inh 32µM
CCOC(=O)N1CCN(S(=O)(=O)c2ccc(C(=O)Nc3nnc(CC)o3)cc2)CC1	Lassa entry inh inconclusive
O=C(c1ccc(Cl)cc1)C(CN1CCCCC1)c1ccccc1 (stereo not given)	VACV Venus inh 11µM, Lassa entry inh inconclusive, HCMV inh -101, Marburg entry inh inconclusive, Vaccinia mCherry inconclusive, FMDV inh 14µM
COc1ccc(C(C)N(C)Cc2nc(N3CCN(C(=O)c4ccco4)CC3)c3ccccc3n2)cc1 (stereo not given)	none (no result: Lassa entry inh, HCMV inh, Marburg entry inh)
COc1cc2ccccc2cc1C(=O)N1CCN(c2ccccn2)CC1	HCMV inh -62.7, Marburg entry inh inconclusive
O=C(CP(=O)(c1ccccc1)c1ccccc1)N/N=C/c1cc(Br)cc(Br)c1O	Lassa entry inh 2.8µM, HCMV inh inconclusive, Marburg entry inh inconclusive
CCOc1cc(/C=C2/SC(=Nc3ccccc3)N(Cc3cccnc3)C2=O)ccc1OCC#N	Lassa entry inh inconclusive, HCMV inh -60, Marburg entry inh inconclusive, FMDV inh inconclusive
O=S(=O)(c1ccc(F)cc1)N1CCCC(c2nc(-c3ccc(F)cc3)no2)C1 (stereo not given)	none (no result: Lassa entry inh, Marburg entry inh)
CSC(=S)NCc1cccnc1	Lassa entry inh inconclusive, HCMV inh -82, Marburg entry inh inconclusive, Vaccinia mCherry inconclusive
Oc1ccc(C[C@H]2CN([C@@H](Cc3ccccc3)CN3CCC[C@@H]3CN3C(=S)NC[C@@H]3Cc3ccccc3)C(=S)N2CC2CCCCC2)cc1	none (no result: Lassa entry inh, Marburg entry inh)
CCc1[nH]nc2c1C(c1cccnc1)C(C#N)=C(N)O2 (stereo not given)	none (no result: VACV Venus inh, Vaccinia mCherry)
